# Several values for one entry are separate records, joined by “and”; a condition that tells them apart may be missing. Equal values may be shown once. Results filed as inconclusive are left out. Activity calls are given as the source filed them. Rule for the calls: active = hit-call score of the fitted dose curve at least 0.9, where 1 is the maximum; inconclusive = response in the unintended direction; inactive = score below 0.9.
# Assays:
# [1] = molecular target: rat Adenylate Cyclase, Forskolin Stimulated, Adcy5 (gene 64532) (UniProt Q04400); test: NVS_ENZ_rACFSKBinding: NovaScreen (NVS) Enzymatic Assay for rat Adenylate Cyclase, Forskolin Stimulated (AID 2283232)
# Procedure, shortened: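 Chemicals were first tested at 25 uM in duplicate, then hits run as concentration series with top concentration 50 uM. Enzyme source was rat forebrain membranes; radiometric filter read-out after 1 h, referenced to DMSO.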
# [2] = molecular target: human Vascular Endothelial Growth Factor Receptor 1 (VEGFR1), FLT1 (gene 2321) (UniProt P17948); test: NVS_ENZ_hVEGFR1: NovaScreen (NVS) Enzymatic Assay for human Vascular Endothelial Growth Factor Receptor 1 (VEGFR1) (AID 2283226)
# Procedure, shortened: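 Kinase activity of recombinant human VEGFR1 was read by fluorescence after electrophoretic separation of product from substrate, 1 h post-dosing; initial duplicate single-point testing at 25 uM, followed by concentration-series follow-up, with DMSO as baseline.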
# [3] = molecular target: rabbit Imidazoline 2 Central (I2C), CKB (gene 100009085) (UniProt P00567); test: NVS_ENZ_rabI2C: NovaScreen (NVS) Enzymatic Assay for rabbit Imidazoline 2 Central (I2C) (AID 2283228)
# Protocol: NVS_ENZ_rabI2C is a biochemical, single-readout assay that uses extracted gene-proteins from Rabbit brain membranes in a tissue-based cell-free assay. Measurements were taken 1.5 hours after chemical dosing in a 48-well plate.NVS_ENZ_rabI2C is one of one assay component(s) measured or calculated from the NVS_ENZ_rabI2C assay. It is designed to make measurements of enzyme activity, a form of enzyme reporter, as detected with scintillation counting signals by Filter-based radiodetection technology.Data from the assay component NVS_ENZ_rabI2C was analyzed into 1 assay endpoint. This assay endpoint, NVS_ENZ_rabI2C, was analyzed in the positive analysis fitting direction relative to DMSO as the negative control and baseline of activity. Using a type of enzyme reporter, loss-of-signal activity can be used to understand changes in the enzymatic activity as they relate to the gene CKB. Furthermore, this assay endpoint can be referred to as a primary readout, because this assay has produced multiple assay endpoints where this one serves a enzymatic activity function. To generalize the intended target to other relatable targets, this assay endpoint is annotated to the oxidoreductase intended target family, where the subfamily is imidazoline receptor.
# Binding assays used specific radioligands (tritiated, iodinated) with non-radioactive competitive displacement ligands in agonist or antagonist protocols (as indicated) and various reference compounds and inhibitors to titrate specific binding to receptors and transporters. Most enzyme assays (CYPs, kinases, phosphatases, proteases, HDACs) used recombinant protein and specific substrates (fluorescence mostly, some colorimetric and radioactive) and inhibitors, followed by a biochemical separation of substrate and product. All assays for the biochemical HTS were initially run in duplicate at a single concentration (10 uM for CYP450 assays and 25 uM for all others). […]
# [4] = molecular target: human Tyrosine Protein Kinase Receptor Tie-2 (Tie2), TEK (gene 7010) (UniProt Q02763); test: NVS_ENZ_hTie2: NovaScreen (NVS) Enzymatic Assay for human Tyrosine Protein Kinase Receptor Tie-2 (Tie2) (AID 2283225)
# Protocol: (§1) NVS_ENZ_hTie2 is a biochemical, single-readout assay that uses extracted gene-proteins in a cell-free assay. Measurements were taken 1 hour after chemical dosing in a 384-well plate.NVS_ENZ_hTie2 is one of one assay component(s) measured or calculated from the NVS_ENZ_hTie2 assay. It is designed to make measurements of enzyme activity, a form of enzyme reporter, as detected with fluorescence intensity signals by Fluorescence and electrophoretic mobility shift technology.Data from the assay component NVS_ENZ_hTie2 was analyzed into 1 assay endpoint. This assay endpoint, NVS_ENZ_hTie2, was analyzed in the positive analysis fitting direction relative to DMSO as the negative control and baseline of activity. Using a type of enzyme reporter, loss-of-signal activity can be used to understand changes in the enzymatic activity as they relate to the gene TEK. Furthermore, this assay endpoint can be referred to as a primary readout, because this assay has produced multiple assay endpoints where this one serves a enzymatic activity function. To generalize the intended target to other relatable targets, this assay endpoint is annotated to the kinase intended target family, where the subfamily is receptor tyrosine kinase.
# (§2) Binding assays used specific radioligands (tritiated, iodinated) with non-radioactive competitive displacement ligands in agonist or antagonist protocols (as indicated) and various reference compounds and inhibitors to titrate specific binding to receptors and transporters. Most enzyme assays (CYPs, kinases, phosphatases, proteases, HDACs) used recombinant protein and specific substrates (fluorescence mostly, some colorimetric and radioactive) and inhibitors, followed by a biochemical separation of substrate and product. All assays for the biochemical HTS were initially run in duplicate at a single concentration (10 uM for CYP450 assays and 25 uM for all others). Assay-chemical combinations meeting a pre-defined threshold (e.g., 30% inhibition and other criteria defined below) were then run in singleton concentration-response format with maximum concentration of 20 uM for CYPs and 50 uM for all others. Each assay was run with positive and negative controls, and concurrent controls on every plate. The follow-up (secondary) screen tested active chemical-pairs in concentration series, as well as a few additional assays not tested in the primary screen, some selected negative inactives, and several cases re-run in the concentration series for confirmatory purposes.
# [5] = molecular target: rat Acetylcholinesterase (AChE), Ache (gene 83817) (UniProt P37136); test: NVS_ENZ_rAChE: NovaScreen (NVS) Enzymatic Assay for rat Acetylcholinesterase (AChE) (AID 2283233)
# Protocol: NVS_ENZ_rAChE is a biochemical, single-readout assay that uses extracted gene-proteins from Rat brain membranes in a tissue-based cell-free assay. Measurements were taken 0.33 hour after chemical dosing in a 96-well plate.NVS_ENZ_rAChE is one of one assay component(s) measured or calculated from the NVS_ENZ_rAChE assay. It is designed to make measurements of enzyme activity, a form of enzyme reporter, as detected with absorbance signals by Colorimetric technology.Data from the assay component NVS_ENZ_rAChE was analyzed into 1 assay endpoint. This assay endpoint, NVS_ENZ_rAChE, was analyzed in the positive analysis fitting direction relative to DMSO as the negative control and baseline of activity. Using a type of enzyme reporter, loss-of-signal activity can be used to understand changes in the enzymatic activity as they relate to the gene Ache. Furthermore, this assay endpoint can be referred to as a primary readout, because this assay has produced multiple assay endpoints where this one serves a enzymatic activity function. To generalize the intended target to other relatable targets, this assay endpoint is annotated to the esterase intended target family, where the subfamily is acetylcholinesterase.
# as §2
# [6] = molecular target: human Tropomyosin Receptor Kinase A (TRKA), NTRK1 (gene 4914) (UniProt P04629); test: NVS_ENZ_hTrkA: NovaScreen (NVS) Enzymatic Assay for human Tropomyosin Receptor Kinase A (TRKA) (AID 2283224)
# Protocol: as §1, with “NVS_ENZ_hTrkA” for “NVS_ENZ_hTie2”, “plate.NVS_ENZ_hTrkA” for “plate.NVS_ENZ_hTie2”, “NVS_ENZ_hTrkA,” for “NVS_ENZ_hTie2,”, “NTRK1.” for “TEK.”
# as §2
# [7] = molecular target: sheep Cyclooxygenase-2 (Cox2), PTGS2 (gene 443460) (UniProt P79208); test: NVS_ENZ_oCOX2: NovaScreen (NVS) Enzymatic Assay for sheep Cyclooxygenase-2 (Cox2) (AID 2283231)
# Procedure, shortened: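 Ovine placental enzyme, cell-free; chemical added, 0.66 h, absorbance (colorimetric). Screen 25 uM in duplicate; ≥threshold hits titrated, top 50 uM. Inhibition = signal loss vs DMSO.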
# [8] = molecular target: rat Catechol-O-Methyl Transferase (COMT), Comt (gene 24267) (UniProt P22734); test: NVS_ENZ_rCOMT: NovaScreen (NVS) Enzymatic Assay for rat Catechol-O-Methyl Transferase (COMT) (AID 2283235)
# Procedure, shortened: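 Rat dorsal striatum extract served as COMT source; product quantified by HPLC/spectrophotometry, read at 0 h after dosing. Primary single-concentration screen at 25 uM, followed by concentration series to a 50 uM maximum.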
# [9] = molecular target: human Vascular Endothelial Growth Factor Receptor 3 (VEGFR3), FLT4 (gene 2324) (UniProt P35916); test: NVS_ENZ_hVEGFR3: NovaScreen (NVS) Enzymatic Assay for human Vascular Endothelial Growth Factor Receptor 3 (VEGFR3) (AID 2283229)
# Procedure, shortened: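 Chemicals first run in duplicate at 25 uM, with actives re-tested in concentration series to a top of 50 uM. Recombinant VEGFR3 activity measured after 1 h via fluorescence with mobility-shift product separation; inhibition fitted relative to DMSO.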
# [10] = molecular target: human Vascular Endothelial Growth Factor Receptor 2 (VEGFR2), KDR (gene 3791) (UniProt P35968); test: NVS_ENZ_hVEGFR2: NovaScreen (NVS) Enzymatic Assay for human Vascular Endothelial Growth Factor Receptor 2 (VEGFR2) (AID 2283230)
# Procedure, shortened: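 Cell-free recombinant VEGFR2 kinase, fluorescent substrate with electrophoretic mobility-shift separation; read 1 h after dosing. Screened at 25 uM in duplicate, hits to concentration-response up to 50 uM; loss-of-signal versus DMSO.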
# Chain of sheep Cyclooxygenase-2 (Cox2), PTGS2 (gene 443460) (P79208 whole entry, looked up): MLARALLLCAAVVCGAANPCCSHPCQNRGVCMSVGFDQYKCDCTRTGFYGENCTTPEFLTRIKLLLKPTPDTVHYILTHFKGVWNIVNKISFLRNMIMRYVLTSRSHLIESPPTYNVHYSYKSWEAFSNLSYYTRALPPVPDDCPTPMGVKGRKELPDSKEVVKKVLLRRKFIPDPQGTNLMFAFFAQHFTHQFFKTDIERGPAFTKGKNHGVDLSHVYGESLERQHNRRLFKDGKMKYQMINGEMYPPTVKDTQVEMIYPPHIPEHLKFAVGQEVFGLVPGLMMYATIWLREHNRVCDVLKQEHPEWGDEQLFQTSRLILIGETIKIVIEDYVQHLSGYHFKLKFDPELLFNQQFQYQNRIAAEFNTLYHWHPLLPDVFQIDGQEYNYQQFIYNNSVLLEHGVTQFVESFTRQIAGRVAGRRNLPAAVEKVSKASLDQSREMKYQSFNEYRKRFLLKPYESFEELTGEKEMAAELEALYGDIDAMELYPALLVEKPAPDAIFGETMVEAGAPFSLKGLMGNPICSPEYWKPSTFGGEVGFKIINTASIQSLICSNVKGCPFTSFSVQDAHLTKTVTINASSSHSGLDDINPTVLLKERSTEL
# Chain of rat Catechol-O-Methyl Transferase (COMT), Comt (gene 24267) (P22734 whole entry, looked up): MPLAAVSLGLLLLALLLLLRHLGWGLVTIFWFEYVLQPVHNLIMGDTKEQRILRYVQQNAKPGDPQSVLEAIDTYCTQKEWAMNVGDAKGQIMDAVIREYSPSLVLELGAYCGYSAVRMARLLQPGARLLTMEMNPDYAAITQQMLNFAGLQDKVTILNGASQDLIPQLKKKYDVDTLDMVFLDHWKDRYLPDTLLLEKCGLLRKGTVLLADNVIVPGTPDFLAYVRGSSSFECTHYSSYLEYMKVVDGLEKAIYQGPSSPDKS
# Chain of rat Acetylcholinesterase (AChE), Ache (gene 83817) (P37136 whole entry, looked up): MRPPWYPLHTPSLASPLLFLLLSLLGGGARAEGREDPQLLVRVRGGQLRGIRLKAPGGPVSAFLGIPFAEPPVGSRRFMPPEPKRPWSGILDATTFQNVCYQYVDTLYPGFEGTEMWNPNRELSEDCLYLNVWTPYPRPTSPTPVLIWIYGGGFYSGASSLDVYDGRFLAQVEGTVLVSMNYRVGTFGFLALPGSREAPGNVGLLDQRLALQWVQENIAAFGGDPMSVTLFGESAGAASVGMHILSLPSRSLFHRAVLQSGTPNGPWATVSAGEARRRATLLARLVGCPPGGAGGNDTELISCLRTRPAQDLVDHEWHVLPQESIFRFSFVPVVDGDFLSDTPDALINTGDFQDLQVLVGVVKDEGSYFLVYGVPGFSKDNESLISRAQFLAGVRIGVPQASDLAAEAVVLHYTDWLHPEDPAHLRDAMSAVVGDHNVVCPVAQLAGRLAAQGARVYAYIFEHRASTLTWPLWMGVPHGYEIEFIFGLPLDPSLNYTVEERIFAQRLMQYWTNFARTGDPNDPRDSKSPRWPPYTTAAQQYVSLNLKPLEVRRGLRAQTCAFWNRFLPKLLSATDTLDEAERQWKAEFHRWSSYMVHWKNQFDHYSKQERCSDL
# Chain of rat Adenylate Cyclase, Forskolin Stimulated, Adcy5 (gene 64532) (Q04400 whole entry, looked up): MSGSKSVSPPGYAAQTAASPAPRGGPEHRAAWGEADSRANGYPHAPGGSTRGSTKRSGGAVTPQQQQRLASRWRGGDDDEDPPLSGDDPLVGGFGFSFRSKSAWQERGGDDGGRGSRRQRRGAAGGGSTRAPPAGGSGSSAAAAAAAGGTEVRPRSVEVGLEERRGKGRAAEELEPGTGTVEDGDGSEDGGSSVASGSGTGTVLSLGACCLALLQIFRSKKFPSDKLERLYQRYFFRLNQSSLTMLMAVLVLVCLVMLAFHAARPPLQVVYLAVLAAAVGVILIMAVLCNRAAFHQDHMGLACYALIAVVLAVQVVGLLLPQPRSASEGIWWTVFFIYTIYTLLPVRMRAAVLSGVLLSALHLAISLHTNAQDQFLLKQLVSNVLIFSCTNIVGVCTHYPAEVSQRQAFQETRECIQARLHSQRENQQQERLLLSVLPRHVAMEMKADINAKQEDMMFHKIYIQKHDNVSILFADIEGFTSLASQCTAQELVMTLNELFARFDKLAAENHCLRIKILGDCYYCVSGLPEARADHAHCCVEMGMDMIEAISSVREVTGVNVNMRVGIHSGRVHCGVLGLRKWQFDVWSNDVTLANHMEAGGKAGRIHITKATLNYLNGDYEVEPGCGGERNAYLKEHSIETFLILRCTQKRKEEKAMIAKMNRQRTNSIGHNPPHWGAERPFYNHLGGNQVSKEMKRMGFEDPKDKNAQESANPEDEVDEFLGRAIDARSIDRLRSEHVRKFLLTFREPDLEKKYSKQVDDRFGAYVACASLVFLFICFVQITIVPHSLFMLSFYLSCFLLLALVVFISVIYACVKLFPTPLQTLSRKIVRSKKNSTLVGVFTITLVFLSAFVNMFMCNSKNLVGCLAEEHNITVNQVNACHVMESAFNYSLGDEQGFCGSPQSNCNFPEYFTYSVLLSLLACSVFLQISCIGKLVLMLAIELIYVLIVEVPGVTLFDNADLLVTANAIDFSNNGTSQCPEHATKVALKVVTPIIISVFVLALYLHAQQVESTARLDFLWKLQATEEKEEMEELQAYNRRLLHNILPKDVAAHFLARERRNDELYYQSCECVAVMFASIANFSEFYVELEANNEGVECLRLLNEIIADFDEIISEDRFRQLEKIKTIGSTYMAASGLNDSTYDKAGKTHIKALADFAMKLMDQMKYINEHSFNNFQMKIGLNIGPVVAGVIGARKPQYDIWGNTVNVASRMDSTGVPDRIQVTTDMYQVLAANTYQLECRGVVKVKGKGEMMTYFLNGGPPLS
# Chain of human Tyrosine Protein Kinase Receptor Tie-2 (Tie2), TEK (gene 7010) (Q02763 whole entry, looked up): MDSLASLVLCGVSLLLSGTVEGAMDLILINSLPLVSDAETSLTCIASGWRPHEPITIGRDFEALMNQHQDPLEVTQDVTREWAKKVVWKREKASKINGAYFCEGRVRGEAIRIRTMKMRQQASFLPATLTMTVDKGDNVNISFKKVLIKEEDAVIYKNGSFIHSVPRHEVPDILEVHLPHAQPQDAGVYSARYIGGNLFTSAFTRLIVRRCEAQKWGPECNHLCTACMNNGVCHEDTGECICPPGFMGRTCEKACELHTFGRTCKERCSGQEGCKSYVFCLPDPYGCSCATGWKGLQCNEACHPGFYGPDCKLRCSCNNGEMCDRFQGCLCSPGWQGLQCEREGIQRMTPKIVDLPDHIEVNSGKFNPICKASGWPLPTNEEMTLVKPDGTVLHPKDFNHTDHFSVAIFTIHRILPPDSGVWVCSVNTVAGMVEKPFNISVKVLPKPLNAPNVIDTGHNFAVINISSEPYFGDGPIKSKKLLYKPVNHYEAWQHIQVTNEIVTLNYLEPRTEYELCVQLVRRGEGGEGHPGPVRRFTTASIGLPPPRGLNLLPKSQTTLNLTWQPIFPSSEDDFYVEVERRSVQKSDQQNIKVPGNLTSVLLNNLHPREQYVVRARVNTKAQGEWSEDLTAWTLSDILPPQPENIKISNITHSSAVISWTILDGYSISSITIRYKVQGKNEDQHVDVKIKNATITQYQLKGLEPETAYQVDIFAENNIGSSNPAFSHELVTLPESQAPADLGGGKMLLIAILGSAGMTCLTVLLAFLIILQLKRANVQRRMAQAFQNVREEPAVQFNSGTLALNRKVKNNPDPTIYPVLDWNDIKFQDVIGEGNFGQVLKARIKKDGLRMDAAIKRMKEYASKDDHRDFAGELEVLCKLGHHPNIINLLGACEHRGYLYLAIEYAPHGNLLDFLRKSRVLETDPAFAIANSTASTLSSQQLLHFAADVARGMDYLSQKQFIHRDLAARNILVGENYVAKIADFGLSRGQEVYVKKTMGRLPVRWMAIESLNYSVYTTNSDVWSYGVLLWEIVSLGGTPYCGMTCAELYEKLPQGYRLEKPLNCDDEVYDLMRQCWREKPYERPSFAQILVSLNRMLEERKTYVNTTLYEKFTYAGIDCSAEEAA
# Chain of human Tropomyosin Receptor Kinase A (TRKA), NTRK1 (gene 4914) (P04629 whole entry, looked up): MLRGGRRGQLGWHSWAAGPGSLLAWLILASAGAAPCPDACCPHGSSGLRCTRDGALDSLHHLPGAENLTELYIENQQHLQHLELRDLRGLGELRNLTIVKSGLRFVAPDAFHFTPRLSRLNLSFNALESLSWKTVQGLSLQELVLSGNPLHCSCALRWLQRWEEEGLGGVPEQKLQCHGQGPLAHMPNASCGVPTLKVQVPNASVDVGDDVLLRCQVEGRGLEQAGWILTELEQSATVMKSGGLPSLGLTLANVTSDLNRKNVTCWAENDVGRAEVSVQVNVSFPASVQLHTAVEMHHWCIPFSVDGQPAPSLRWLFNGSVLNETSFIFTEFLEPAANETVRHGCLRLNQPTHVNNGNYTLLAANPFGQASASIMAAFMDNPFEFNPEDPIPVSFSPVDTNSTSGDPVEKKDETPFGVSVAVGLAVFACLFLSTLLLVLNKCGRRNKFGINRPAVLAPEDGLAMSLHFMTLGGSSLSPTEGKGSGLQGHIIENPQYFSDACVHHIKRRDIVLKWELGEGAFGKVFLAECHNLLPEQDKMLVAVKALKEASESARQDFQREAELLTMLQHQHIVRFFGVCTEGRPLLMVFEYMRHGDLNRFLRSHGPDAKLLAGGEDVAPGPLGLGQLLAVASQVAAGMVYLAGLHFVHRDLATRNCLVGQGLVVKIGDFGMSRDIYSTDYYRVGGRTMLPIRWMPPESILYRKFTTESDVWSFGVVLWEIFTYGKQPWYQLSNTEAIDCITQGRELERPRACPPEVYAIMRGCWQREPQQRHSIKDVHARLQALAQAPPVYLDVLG
# Chain of rabbit Imidazoline 2 Central (I2C), CKB (gene 100009085) (P00567 whole entry, looked up): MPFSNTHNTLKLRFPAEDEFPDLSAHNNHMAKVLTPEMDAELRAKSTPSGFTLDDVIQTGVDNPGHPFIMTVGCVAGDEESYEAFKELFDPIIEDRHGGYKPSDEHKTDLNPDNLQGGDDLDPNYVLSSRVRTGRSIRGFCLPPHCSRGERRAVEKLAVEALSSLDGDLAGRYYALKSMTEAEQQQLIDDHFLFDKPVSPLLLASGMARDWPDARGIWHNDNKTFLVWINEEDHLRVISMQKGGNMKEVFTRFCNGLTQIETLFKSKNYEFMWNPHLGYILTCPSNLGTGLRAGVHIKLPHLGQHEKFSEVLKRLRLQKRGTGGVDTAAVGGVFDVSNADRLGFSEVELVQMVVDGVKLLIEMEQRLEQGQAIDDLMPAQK
compound,measurement,setting,value
CCCCNC(=O)OCC#CI,AC50,[1],18.1 µM (active) and 19.4 µM (active)
COc1cnc(OC)n2nc(NS(=O)(=O)c3c(OCC(F)F)cccc3C(F)(F)F)nc12,outcome,[2],inactive
O=C(Nc1ccccc1)Nc1ccnc(Cl)c1,outcome,[3],inactive
CNC(=S)S,outcome,[4],inactive
same,outcome,[3],inactive
same,outcome,[1],inactive
CS/C(C)=N/OC(=O)N(C)SN(C)C(=O)O/N=C(\C)SC,AC50,[1],6.77 µM (active)
same,AC50,[5],2 µM (active)
COC(=O)C(C)Oc1ccc(Oc2ccc(Cl)cc2Cl)cc1 (configuration not stated),outcome,[4],inactive
CCCN(CCC)c1c([N+](=O)[O-])cc(S(N)(=O)=O)cc1[N+](=O)[O-],outcome,[6],inactive
same,outcome,[4],inactive
same,outcome,[2],inactive
same,outcome,[7],inactive
same,outcome,[1],inactive
Cc1ccc(-c2c(Cl)nc(C#N)n2S(=O)(=O)N(C)C)cc1,outcome,[4],inactive
COP(=S)(OC)Oc1nc(Cl)c(Cl)cc1Cl,outcome,[5],inactive
same,outcome,[8],inactive
CCOC(=O)CC(SP(=S)(OC)OC)C(=O)OCC (configuration not stated),outcome,[8],inactive
CCNc1nc(Cl)nc(NC(C)C)n1,outcome,[9],inactive
same,AC50,[7],7.07 µM (active) and 12.4 µM (active)
CNC(=O)ON=CC(C)(C)SC,AC50,[5],6.41 µM (active)
CCCCNC(=O)n1c(NC(=O)OC)nc2ccccc21,AC50,[3],14.2 µM (active)
same,outcome,[1],inactive
C=CCC1=C(C)C(OC(=O)C2C(C=C(C)C)C2(C)C)CC1=O (configuration not stated),outcome,[10],inactive
COC(=O)N(OC)c1ccccc1COc1ccn(-c2ccc(Cl)cc2)n1,outcome,[8],inactive
C=CC1(C)OC(=O)N(c2cc(Cl)cc(Cl)c2)C1=O (configuration not stated),AC50,[7],5.97 µM (active)
COC(=O)C=C(C)OP(=O)(OC)OC,AC50,[5],1.52 µM (active)
CN(C)C(=S)SSC(=S)N(C)C,AC50,[1],6.85 µM (active)
CON(C)C(=O)Nc1ccc(Cl)c(Cl)c1,outcome,[7],inactive
CCCCOC(=O)c1ccccc1C(=O)OCCCC,outcome,[4],inactive
CC(C)Oc1cc(-n2nc(C(C)(C)C)oc2=O)c(Cl)cc1Cl,outcome,[1],inactive
CC(Oc1ccc(Cl)cc1Cl)C(=O)O (configuration not stated),outcome,[6],inactive
CO/C=C(/C(=O)OC)c1ccccc1Oc1cc(Oc2ccccc2C#N)ncn1,outcome,[6],inactive
same,outcome,[10],inactive
N#Cc1cc(Br)c(O)c(Br)c1,outcome,[6],inactive
same,outcome,[9],inactive
same,AC50,[8],0.677 µM (active)
